The text below walks through data of the supplement of paper PMC7366291.

Counter-ions that a name gives are not always drawn. ± gives the standard deviation of the averaged measurements.

In this assay the test system is Danio rerio Tg(wt1b:EGFP) embryo, pronephros. Description: pronephric angle neck segment to proximal convoluted tubule (mean of left and right), fold change vs DMSO control; higher = larger pronephric angle. As to conditions: 25 µM; exposure: 24-48 hpf. In outline: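 Every feature is expressed as a fold change relative to the averaged DMSO-treated embryos of the same day. The exposure ran from 24 to 48 hpf at 28.5°C, with dechorionated Tg(wt1b:EGFP) zebrafish embryos in HEPES-buffered E3 containing 0.003% PTU, 0.5% DMSO and 25 μM compound. Dorsal pronephros images taken in agarose-filled 96-well plates were reduced to maximum projections, on which 16 reference points were set by hand in Fiji for a macro to compute distances and angles. Values more than 2 SD from the feature mean were not used.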
As for `CCCN(CCC)C(=O)C(CCC(=O)O)NC(=O)c1ccccc1` (configuration not stated) [Proglumide], the “pronephric angle neck segment” value was found to be 1.037 ± 0.006. In the case of `NC(=O)c1cc[n+](CC2=C(C(=O)[O-])N3C(=O)[C@@H](NC(=O)[C@@H](c4ccccc4)S(=O)(=O)O)[C@H]3SC2)cc1` [Cefsulodin sodium salt], the “pronephric angle neck segment” value turned out to be 0.976 ± 0.034. Under `O=C(NCCNCC(O)COc1ccc(O)cc1)N1CCOCC1` (configuration not stated) [Xamoterol hemifumarate] stands 0.98 ± 0.045; under `CC(N/C(=N\C#N)Nc1ccncc1)C(C)(C)C` (configuration not stated) [Pinacidil], 1.01 ± 0.036. Consider `CN(C)CCN(Cc1ccc(Cl)cc1)c1ccccn1` [Chloropyramine hydrochloride], for which the “pronephric angle neck segment” value is 0.964 ± 0.016. Consider `CN(C)[C@@H]1C(O)=C(C(N)=O)C(=O)[C@@]2(O)C(O)=C3C(=O)c4c(O)ccc(Cl)c4[C@@H](O)[C@H]3C[C@@H]12` [Demeclocycline hydrochloride], for which the “pronephric angle neck segment” value stood at 1.06 ± 0.013. Consider `NS(=O)(=O)c1cc(C(=O)O)c(NCc2ccco2)cc1Cl` [Furosemide], for which the “pronephric angle neck segment” value turned out to be 1.015 ± 0.01.
